Myeloid diff 2: myeloid differentiation induction. ER-HoxA9 myeloid progenitors, lysozyme-GFP differentiation, flow cytometry. calls only at 10 µM. hit rate 1% among 360,000;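 active = normalized GFP-positive differentiation at or above the plate's own cutoff, the solvent-only control mean plus 3 SD; inconclusive = no clear call, values can overlap the other calls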;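 also: cells exposed to compound for four days before flow analysis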
Exocytosis inh: blocks lytic granule exocytosis | hit rate 0.66% among 360,000 | AID 651702 | inhibition, % at 10 µM | TALL-104 LAMP-1 surface exposure, flow cytometry; cells stimulated with thapsigargin and PMA;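 active = inhibition above about 55%, limit read from the data; inconclusive = no clear call, values can overlap the other calls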
ABCB6 inh 2: inhibitors of human ABC transporter ABCB6 | Q9NP58 | K562-ABCB6 porphyrin accumulation, flow cytometry, 1 h; stronger effect = lower value | fluorescence ratio to DMSO, % at 10 µM | hit rate 0.19% among 360,000 | AID 602162;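 active = fluorescence ratio to DMSO below 75%, the collection mean minus 3 SD; inconclusive = too few cells collected in the well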;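 also: signal is porphyrin accumulated inside mitochondria; lower ratio means ABCB6 inhibition with less porphyrin fluorescence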
Target sequence (Q9NP58 whole entry, looked up): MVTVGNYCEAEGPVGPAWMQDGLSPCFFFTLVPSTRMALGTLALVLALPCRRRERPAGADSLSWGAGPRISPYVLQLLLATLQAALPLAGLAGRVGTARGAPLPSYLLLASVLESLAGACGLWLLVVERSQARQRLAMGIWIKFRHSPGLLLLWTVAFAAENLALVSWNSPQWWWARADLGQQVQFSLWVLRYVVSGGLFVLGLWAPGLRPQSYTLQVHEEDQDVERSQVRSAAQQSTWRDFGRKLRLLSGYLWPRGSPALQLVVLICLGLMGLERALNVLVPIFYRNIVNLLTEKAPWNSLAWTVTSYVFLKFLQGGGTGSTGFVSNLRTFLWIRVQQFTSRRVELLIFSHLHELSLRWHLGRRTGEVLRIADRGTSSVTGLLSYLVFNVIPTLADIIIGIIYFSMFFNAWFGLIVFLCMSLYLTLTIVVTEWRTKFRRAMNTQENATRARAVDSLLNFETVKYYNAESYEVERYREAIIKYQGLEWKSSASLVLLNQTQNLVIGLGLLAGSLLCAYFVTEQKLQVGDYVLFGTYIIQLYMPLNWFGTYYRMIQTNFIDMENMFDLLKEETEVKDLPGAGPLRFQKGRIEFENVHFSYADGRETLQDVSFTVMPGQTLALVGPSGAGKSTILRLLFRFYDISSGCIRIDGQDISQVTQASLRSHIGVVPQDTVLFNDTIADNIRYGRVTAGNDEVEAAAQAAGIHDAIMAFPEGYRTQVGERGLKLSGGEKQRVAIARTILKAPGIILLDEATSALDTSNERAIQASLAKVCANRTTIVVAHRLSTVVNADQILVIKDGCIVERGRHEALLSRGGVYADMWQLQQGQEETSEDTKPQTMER
Myeloid diff: promotes myeloid progenitor differentiation; shares compounds with Myeloid diff 2; AID 651706; ER-HoxA9 myeloid progenitors, GFP/Mac1 double-positive flow; calls only; hit rate 2% among 2,300;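 active = share of green or green-and-red cells above 9 and 9% in run 1 or 4 and 3% in run 2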
GFP autofluor: counter-screen for myeloid differentiation promoters: compound fluorescence | shares compounds with Myeloid diff 2 | ER-HoxA9 myeloid progenitors, no estrogen, GFP autofluorescence flow cytometry; vehicle wells 0%, positive control 100% | fluorescence response, % (test concentration not listed) | hit rate 7.4% among 2,300 | AID 651707;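 active = over 5% cells positive for green fluorescent reporter, or over 2% positive for both it and APC stain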
Hits are given with their value. A selection: hits, their analogues and other compounds. The true share with any hit is near 1.8%.

Screening Cc1cc(Cl)ccc1OCC(=O)Nc1cccc(S(=O)(=O)NC2=NCCCCC2)c1 returned Myeloid diff 2 active, Exocytosis inh inactive, ABCB6 inh 2 inactive, Myeloid diff inactive and GFP autofluor inactive.
O=C(NCC(=O)N1CC=C(c2ccccc2)CC1)c1ccc(OC(F)F)cc1 was read as Myeloid diff 2 inactive, Exocytosis inh inactive, ABCB6 inh 2 inactive, Myeloid diff inactive and GFP autofluor inactive.
For CC1CC2C3CCC4=CC(=O)C=CC4(C)C3(F)C(O)CC2(C)C1(O)C(=O)CO (stereo unspecified) the results were Myeloid diff 2 inactive, Exocytosis inh inactive and ABCB6 inh 2 inactive.
For O=C(COc1ccc2ccc(=O)oc2c1)NC1CCN(Cc2ccccc2)CC1 the results were Myeloid diff 2 inactive, Exocytosis inh inactive and ABCB6 inh 2 inactive.
For C#Cc1ccc([C@@H]2C=C(C(=O)O)O[C@H](OCC)[C@H]2CCCO)cc1 the results were Myeloid diff 2 inactive, Exocytosis inh inactive and ABCB6 inh 2 inactive.
`CCOC(=O)c1cnn(-c2cc(C)c3ccccc3n2)c1N` gave Myeloid diff 2 active, Exocytosis inh inactive, ABCB6 inh 2 inactive, Myeloid diff inactive and GFP autofluor inactive.
For O=C(c1nnsc1S(=O)c1ccc(Cl)cc1)N1CCOCC1 (stereo unspecified) the results were Exocytosis inh inactive and ABCB6 inh 2 inactive.
NC(=O)CC(NC(=O)Cc1ccc(Br)cc1)c1ccc(N2CCC(Cc3ccccc3)CC2)c([N+](=O)[O-])c1 (stereo unspecified) was read as Myeloid diff 2 inactive, Exocytosis inh inactive and ABCB6 inh 2 inactive.
`CC(C)(C)OC(=O)N1O[C@H]2CC1[C@@H]1[C@@H]2N=NN1CCc1ccncc1` gave Myeloid diff 2 inactive, Exocytosis inh inactive and ABCB6 inh 2 inactive.
Screening O=C(Nc1c(F)c(F)c(F)c(F)c1F)c1ccc(Br)o1 returned Myeloid diff 2 inactive, Exocytosis inh inactive and ABCB6 inh 2 inactive.
`CCOC(=O)c1sc2nc(C)nc(N3CCN(S(=O)(=O)c4ccccc4)CC3)c2c1C` gave Myeloid diff 2 inactive, Exocytosis inh inactive and ABCB6 inh 2 inactive.
`O=C(CCc1nc2ccccc2[nH]c1=O)OCC(=O)N1CCc2ccccc21` gave Myeloid diff 2 inactive, Exocytosis inh inactive, ABCB6 inh 2 inactive, Myeloid diff inactive and GFP autofluor inactive.
Screening Cn1c(/C=N/Nc2nc3ccccc3[nH]2)nc2ccccc21 returned Myeloid diff 2 inactive, Exocytosis inh inactive and ABCB6 inh 2 inactive.
Cn1cc(CN(CCCN2CCOCC2)C(=S)Nc2cccc(Cl)c2)c2ccccc21 was read as Myeloid diff 2 active, Exocytosis inh inactive, ABCB6 inh 2 inactive, Myeloid diff inactive and GFP autofluor inactive.
`COc1ccc(C(=O)NCCNc2nc3ccc(C)cc3cc2C#N)cc1OC` gave Myeloid diff 2 inactive, Exocytosis inh inactive and ABCB6 inh 2 inactive.
For COc1ccc(NC(=O)C2c3ccccc3OCC(=O)N2C2CC2)cc1 (stereo unspecified) the results were Myeloid diff 2 inactive, Exocytosis inh inactive and ABCB6 inh 2 inactive.
For Cc1c(C(=O)NCc2ccc3c(c2)OCO3)cccc1[N+](=O)[O-] the results were Myeloid diff 2 inactive, Exocytosis inh inactive and ABCB6 inh 2 inactive.
Cc1c(C(=O)NNC(=S)Nc2ccc(S(N)(=O)=O)cc2)oc2ccccc12 was read as Myeloid diff 2 inactive, Exocytosis inh inactive, ABCB6 inh 2 inactive, Myeloid diff inactive and GFP autofluor inactive.
For COc1ccc(C(N)c2csc(Nc3ncccn3)n2)cc1 (stereo unspecified) the results were Myeloid diff 2 inactive, Exocytosis inh inactive and ABCB6 inh 2 inactive.
CCc1ccc(CNCc2ccc(OCC(O)CN(C)Cc3ccccc3)cc2)nc1 (stereo unspecified) was read as Myeloid diff 2 active, Exocytosis inh inactive, ABCB6 inh 2 inactive, Myeloid diff inactive and GFP autofluor inactive.
`O=C(OCC(=O)c1c[nH]c2ccccc12)c1cccc(S(=O)(=O)N2CCCCCC2)c1` gave Myeloid diff 2 inactive, Exocytosis inh inactive, ABCB6 inh 2 inactive, Myeloid diff inactive and GFP autofluor inactive.
CCCN1CCc2c(sc(NC(=O)c3ccc(S(=O)(=O)N(C)c4ccccc4)cc3)c2C(=O)NC)C1 was read as Myeloid diff 2 active, Exocytosis inh inactive, ABCB6 inh 2 inactive, Myeloid diff inactive and GFP autofluor inactive.
`CCN(CC)CCN(C(=O)c1ccc(S(=O)(=O)N(C)C2CCCCC2)cc1)c1nc2c(C)cccc2s1` gave Myeloid diff 2 inactive, Exocytosis inh inactive and ABCB6 inh 2 inactive.
Screening COc1ccc(S(=O)(=O)Nc2ccc3c(c2)C(=O)N([C@H](C)CO)C[C@H](C)[C@@H](CN(C)S(=O)(=O)c2cn(C)cn2)OCCCC[C@H](C)O3)cc1 returned Myeloid diff 2 inactive, Exocytosis inh inactive and ABCB6 inh 2 inactive.
Cn1cc(CC(=O)N2CCN(c3ccc(Cl)cc3)CC2)c2ccccc21 was read as Myeloid diff 2 inactive, Exocytosis inh inactive, ABCB6 inh 2 inactive, Myeloid diff inactive and GFP autofluor inactive.
CCOCCCn1c(=N)c(C(N)=S)cc2c(=O)n3cccc(C)c3nc21 was read as Myeloid diff 2 inactive, Exocytosis inh inactive and ABCB6 inh 2 inactive.
`Cc1nn(-c2ccccc2)c(Cl)c1/C=N/NC(N)=O` gave Myeloid diff 2 inactive, Exocytosis inh inactive and ABCB6 inh 2 inactive.
Screening COc1ccc(NC(=O)C[C@H]2C(=O)N(c3ccc(Br)cc3)C[C@@H]2CSC)cc1 returned Myeloid diff 2 inactive, Exocytosis inh inactive, ABCB6 inh 2 inactive, Myeloid diff inactive and GFP autofluor inactive.
`NC(=O)c1ccc(N2CCN(c3ccccc3F)CC2)c([N+](=O)[O-])c1` gave Myeloid diff 2 inactive, Exocytosis inh inactive, ABCB6 inh 2 inactive, Myeloid diff inactive and GFP autofluor inactive.
`COc1ccc(CCn2c(C)cc(C(=O)COC(=O)c3ccc(NC(=O)CC#N)cc3)c2C)cc1` gave Myeloid diff 2 inactive, Exocytosis inh inactive and ABCB6 inh 2 inactive.
Screening CC(C)Oc1ccc(S(=O)(=O)N2CCCCC2)cc1NC(=O)CN1C(=O)NC(C)(c2ccccc2)C1=O (stereo unspecified) returned Myeloid diff 2 inactive, Exocytosis inh inactive and ABCB6 inh 2 inactive.
`COC(=O)CC1Nc2ccccc2SC1=O` (stereo unspecified) gave Myeloid diff 2 inactive, Exocytosis inh inactive, ABCB6 inh 2 inactive, Myeloid diff inactive and GFP autofluor inactive.
O=C(O)CSC1CC(=O)N(c2ccc(Br)cc2)C1=O (stereo unspecified) was read as Myeloid diff 2 inactive, Exocytosis inh inactive and ABCB6 inh 2 inactive.
`CSc1ccccc1C(=O)NC1CCCC1` gave Myeloid diff 2 inactive, Exocytosis inh inactive, ABCB6 inh 2 inactive, Myeloid diff inactive and GFP autofluor inactive.
